Assay [1] concerns the target Glucocorticoid receptor (Homo sapiens) (UniProt P04150). Put plainly: ATG_GR_TRANS: Attagene TRANS-FACTORIAL HepG2 Assay for human Glucocorticoid Receptor (GR) (AID 2282978; active = hit-call score of the fitted dose curve at least 0.9, where 1 is the maximum;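 also: activators score as hits since higher reporter transcript over DMSO is fitted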). Particulars: HepG2 Attagene TRANS GR reporter, mRNA transcription. The gist of the method: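 In this trans-factorial format, exogenous NR-GAL4 chimeric proteins in transfected HepG2 cells regulate GAL4-UAS reporter transcription. After 24 h treatment, reporter mRNA induction relative to DMSO is read by RT-PCR and capillary electrophoresis.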

Assay [2] concerns the target Bile acid receptor (Homo sapiens) (UniProt Q96RI1). Put plainly: ATG_FXR_TRANS: Attagene TRANS-FACTORIAL HepG2 Assay for Farnesoid X Receptor (FXR) (AID 2282979; active = hit-call score of the fitted dose curve at least 0.9, where 1 is the maximum;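 also: hits raise reporter mRNA above DMSO so AC50 marks FXR activation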). Particulars: HepG2 Attagene TRANS FXR-GAL4 reporter transcription. The gist of the method: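 HepG2 cells transiently transfected with reporter constructs in which a chimeric FXR-GAL4 protein drives a GAL4-UAS reporter; 24 h compound exposure. Reporter mRNA measured by RT-PCR, FAM labelling, HpaI digestion and capillary electrophoresis; gain-of-signal versus DMSO.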

In assay [3] the target is Hepatocyte nuclear factor 4-alpha (Homo sapiens) (UniProt P41235). Put plainly: ATG_HNF4a_TRANS: Attagene TRANS-FACTORIAL HepG2 Assay for human Hepatocyte Nuclear Factor 4 alpha (HNF4a) (AID 2282982; active = hit-call score of the fitted dose curve at least 0.9, where 1 is the maximum). Particulars: HepG2 HNF4a transactivation reporter, mRNA readout. The gist of the method: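 Cells used were human HepG2, transiently carrying GAL4-UAS reporter units read out against exogenous NR-GAL4 chimeras. Reporter transcript levels after 24 h dosing were quantified by fluorescent RT-PCR and capillary electrophoresis.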

A short description of assay [4]: ATG_M_06_TRANS: Attagene TRANS-FACTORIAL HepG2 Assay for M06 Transcription Factor (Internal Marker) (AID 2282983; active = hit-call score of the fitted dose curve at least 0.9, where 1 is the maximum). The following applies: HepG2 Attagene TRANS M06 internal marker reporter. The gist of the method: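 HepG2 cells transiently transfected with multiplexed GAL4-UAS reporter transcription units; after 24 h compound exposure, reporter mRNA measured by RT-PCR, FAM-labelled primer extension, HpaI digestion and capillary electrophoresis. Gain-of-signal fitted versus DMSO baseline; background control readout.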

Assay [5] deals with Nuclear receptor subfamily 4 group A member 2 (Homo sapiens) (UniProt P43354). Put plainly: ATG_NURR1_TRANS: Attagene TRANS-FACTORIAL HepG2 Assay for human Nuclear Receptor Related Protein 1 (NURR1) (AID 2282985; active = hit-call score of the fitted dose curve at least 0.9, where 1 is the maximum). Particulars: HepG2 Attagene TRANS reporter, mRNA readout. The gist of the method:
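After 24 h chemical dosing, total RNA from transiently transfected HepG2 cells was reverse-transcribed and reporter cDNA PCR-amplified, FAM-labelled and analysed by capillary electrophoresis. Activity fitted in positive direction, DMSO as negative control.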

Assay [6] concerns the target Transcriptional activator Myb (Homo sapiens) (UniProt P10242). Put plainly: ATG_Myb_CIS: Attagene CIS-FACTORIAL HepG2 Assay for human Myeloblastosis (Myb) Proto-Oncogene Transcription Factor (AID 2282986). The following applies: HepG2 Attagene CIS-FACTORIAL Myb reporter transcription; actives raise or lower the signal. The gist of the method:
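Steps: transfect HepG2 with cis-regulated reporter units; dose with chemical for 24 h; isolate RNA, reverse-transcribe, PCR-amplify and FAM-label reporter sequences; digest with HpaI; resolve by capillary electrophoresis. Activity fitted in both directions relative to DMSO.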

In assay [7] the target is Nuclear respiratory factor 1 (Homo sapiens) (UniProt Q16656). Put plainly: ATG_NRF1_CIS: Attagene CIS-FACTORIAL HepG2 Assay for human Nuclear Respiratory Factor 1 (NRF1) Orphan Gene (AID 2282987). The following applies: HepG2 NRF1 cis-element reporter, Attagene multiplex; actives raise or lower the signal. The gist of the method: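 Fluorescence intensity of labelled reporter cDNA fragments, resolved by capillary electrophoresis, served as readout for NRF1 cis-element activity. Transiently transfected HepG2 cells were dosed for 24 hours; activity in either direction was fitted against DMSO negative control.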

Assay [8] in a line: ATG_NFI_CIS: Attagene CIS-FACTORIAL HepG2 Assay for human Nuclear Factor I (NFI) (AID 2282989). Particulars: HepG2 cis-regulatory reporter, NFI response element transcription; actives raise or lower the signal. The gist of the method:
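Endogenous TF activity in HepG2 cells transiently transfected with cis-element-driven multiplexed reporter units, read 24 h after dosing. Reporter mRNA quantified by RT-PCR, 6-FAM labelling, HpaI digestion and capillary electrophoresis; bidirectional fit versus DMSO.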

Assay [9] addresses Myc proto-oncogene protein (Homo sapiens) (UniProt P01106). Put plainly: ATG_Myc_CIS: Attagene CIS-FACTORIAL HepG2 Assay for human Myelocytomatosis (Myc) Proto-Oncogene Transcription Factor (AID 2282990). Particulars: HepG2, Attagene cis-reporter transcription factor activity; actives raise or lower the signal. The gist of the method: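 HepG2 cells transiently transfected with multiple cis-promoter-driven reporter transcription units, so endogenous TF activity is read. After 24 h compound exposure, reporter mRNA was quantified by RT-PCR, 6-FAM labelling, HpaI digestion and capillary electrophoresis; bidirectional fit versus DMSO.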

The nature of assay [10]: ATG_NRF2_ARE_CIS: Attagene CIS-FACTORIAL HepG2 Assay for human Nuclear Factor Erythroid 2 Related Factor 2 (NFR2) response to Antioxidant Response Elements (ARE) (AID 2282992).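 As to AC50: reporter mRNA level measured by RT-PCR and capillary electrophoresis fluorescence.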 Particulars: HepG2 Attagene ARE/NRF2 reporter, transcription factor activity; actives raise or lower the signal. The gist of the method: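 HepG2 cells transiently transfected with multiplexed cis-element reporter constructs, 24 h after chemical dosing; reporter mRNA quantified by RT-PCR, fluorescent primer extension, HpaI digestion and capillary electrophoresis. Bidirectional fit relative to DMSO.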

Assay [11] can be described thus: ATG_Oct_MLP_CIS: Attagene CIS-FACTORIAL HepG2 Assay for human Octamer-Binding Transcription Factor (Oct) (AID 2282993). Particulars: HepG2 Attagene cis-factorial Oct reporter, mRNA; actives raise or lower the signal. The gist of the method:
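HepG2 cells transiently transfected with cis-element-driven reporter transcription units (endogenous TF activity); 24 h compound exposure. Reporter mRNA quantified by RT-PCR, 6-FAM labelling, HpaI digestion and capillary electrophoresis; bidirectional fit versus DMSO baseline.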

Assay [12] concerns the target Cellular tumor antigen p53 (Homo sapiens) (UniProt P04637). Put plainly: ATG_p53_CIS: Attagene CIS-FACTORIAL HepG2 Assay for human p53 Transcription Factor (AID 2282994). Particulars: HepG2 p53 cis-element reporter, Attagene mRNA; actives raise or lower the signal. The gist of the method:
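HepG2 cells transiently transfected with cis-regulated multiple reporter transcription units, dosed 24 h. Reporter mRNA measured by RT-PCR, 6-FAM primer extension, HpaI digestion and capillary electrophoresis; bidirectional fit relative to DMSO.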

Assay [13] can be described thus: BSK_3C_uPAR: BioMAP Diversity Plus: 3C Assay for Urokinase-type plasminogen activator receptor (uPAR) Biomarker Activity (AID 2282998). Particulars: BioMAP 3C HUVEC, uPAR biomarker ELISA; actives raise or lower the signal. The gist of the method:
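Primary human umbilical vein endothelial cells, 3C system; surface uPAR measured by ELISA 24 h after dosing. Cytotoxicity via SRB total protein in parallel cultures; bidirectional fit against DMSO.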
For orientation: In an ELISA, binding on a coated surface is turned into a signal by an enzyme label.

The nature of assay [14]: BSK_3C_VCAM1: BioMAP Diversity Plus: 3C Assay for Vascular cell adhesion molecule 1 (VCAM1) Biomarker Activity (AID 2282999). The following applies: BioMAP 3C HUVEC, VCAM1 ELISA, cytokine-stimulated; actives raise or lower the signal. The gist of the method: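 Human umbilical vein endothelial cells were dosed with compound for 24 h, after which cell-surface VCAM-1 was quantified by ELISA. Bidirectional curve fitting used DMSO as negative control and activity baseline.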

Assay [15] concerns the target Oxysterols receptor LXR-alpha (Homo sapiens) (UniProt Q13133). Put plainly: ATG_LXRa_TRANS: Attagene TRANS-FACTORIAL HepG2 Assay for human Liver X Receptor alpha (LXRa) (AID 2282980; active = hit-call score of the fitted dose curve at least 0.9, where 1 is the maximum). The following applies: HepG2 Attagene TRANS reporter, LXRa transactivation. The gist of the method:
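HepG2 cells were transiently transfected with multiplexed reporter units driven by chimeric LXRa–GAL4 fusion proteins, then dosed for 24 h. Reporter mRNA was quantified by RT-PCR, fluorescent labelling and capillary electrophoresis; gain of signal fitted against DMSO baseline.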

In assay [16] the target is Oxysterols receptor LXR-beta (Homo sapiens) (UniProt P55055). Put plainly: ATG_LXRb_TRANS: Attagene TRANS-FACTORIAL HepG2 Assay for human Liver X Receptor beta (LXRb) (AID 2282981; active = hit-call score of the fitted dose curve at least 0.9, where 1 is the maximum). Particulars: HepG2 Attagene TRANS GAL4-LXRb reporter, mRNA. The gist of the method: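 In this TRANS format, exogenous chimeric NR-Gal4 protein activity, not endogenous factors, drives reporter expression in transfected human HepG2 cells. Exposure lasted 24 h; reporter mRNA was read by fluorescent capillary electrophoresis.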

A short description of assay [17]: ATG_M_32_TRANS: Attagene TRANS-FACTORIAL HepG2 Assay for M32 Transcription Factor (Internal Marker) (AID 2282984; active = hit-call score of the fitted dose curve at least 0.9, where 1 is the maximum). Particulars: HepG2 Attagene TRANS M32 internal marker reporter. The gist of the method: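 Human hepatoma HepG2, transient MRTU transfection, 24 h treatment. RNA → RT-PCR → fluorescent primer extension → HpaI digest (2 h, 37 C) → CE. Positive-direction fit vs DMSO.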

Assay [18] can be described thus: ATG_NF_kB_CIS: Attagene CIS-FACTORIAL HepG2 Assay for human Nuclear Factor Kappa B (NF-kB) (AID 2282991). Particulars: HepG2 Attagene cis-factorial NF-kB reporter mRNA; actives raise or lower the signal. The gist of the method: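 Endogenous transcription factor activity in HepG2 was captured via cis-regulated reporter constructs; after 24 h dosing, reporter mRNA was reverse-transcribed, amplified, fluorescently labelled and sized by capillary electrophoresis, with activity fitted bidirectionally relative to DMSO.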

Records with an inconclusive call do not appear. Calls of active or inactive are those of the source. The calls were made as follows, unless noted: active = hit-call score of the fitted dose curve at least 0.9, where 1 is the maximum; inactive = score below 0.9.

Sequence of Myc proto-oncogene protein (Homo sapiens) (P01106 whole entry, looked up): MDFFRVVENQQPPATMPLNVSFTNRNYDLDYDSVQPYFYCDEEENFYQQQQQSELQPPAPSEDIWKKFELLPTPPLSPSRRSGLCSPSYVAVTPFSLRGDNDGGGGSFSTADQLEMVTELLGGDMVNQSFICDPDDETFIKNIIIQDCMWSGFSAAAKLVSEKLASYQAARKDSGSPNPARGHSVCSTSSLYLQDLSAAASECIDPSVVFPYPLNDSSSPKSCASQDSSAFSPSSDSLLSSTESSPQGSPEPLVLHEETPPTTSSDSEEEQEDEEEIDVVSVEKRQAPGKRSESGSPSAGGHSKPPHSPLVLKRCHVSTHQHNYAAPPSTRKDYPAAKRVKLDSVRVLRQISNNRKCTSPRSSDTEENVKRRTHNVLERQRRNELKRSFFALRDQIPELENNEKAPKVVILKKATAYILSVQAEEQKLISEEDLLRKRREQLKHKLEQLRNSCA
Sequence of Nuclear receptor subfamily 4 group A member 2 (Homo sapiens) (P43354 whole entry, looked up): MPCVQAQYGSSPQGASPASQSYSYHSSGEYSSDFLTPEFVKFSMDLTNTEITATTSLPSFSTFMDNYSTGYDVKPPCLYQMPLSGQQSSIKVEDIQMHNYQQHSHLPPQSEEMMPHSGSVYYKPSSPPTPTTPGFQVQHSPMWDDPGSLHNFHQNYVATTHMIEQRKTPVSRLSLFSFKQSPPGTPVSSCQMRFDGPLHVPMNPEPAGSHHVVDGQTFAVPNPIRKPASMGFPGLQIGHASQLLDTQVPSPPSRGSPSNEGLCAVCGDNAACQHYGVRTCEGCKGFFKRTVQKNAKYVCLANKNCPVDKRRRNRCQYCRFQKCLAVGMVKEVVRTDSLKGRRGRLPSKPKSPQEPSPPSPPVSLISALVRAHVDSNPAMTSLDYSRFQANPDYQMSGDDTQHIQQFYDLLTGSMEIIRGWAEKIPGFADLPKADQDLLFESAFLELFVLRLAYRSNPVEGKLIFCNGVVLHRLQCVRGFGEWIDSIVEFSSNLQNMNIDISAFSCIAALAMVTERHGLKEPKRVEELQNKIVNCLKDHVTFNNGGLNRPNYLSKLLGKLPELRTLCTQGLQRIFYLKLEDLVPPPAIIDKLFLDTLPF
Sequence of Transcriptional activator Myb (Homo sapiens) (P10242 whole entry, looked up): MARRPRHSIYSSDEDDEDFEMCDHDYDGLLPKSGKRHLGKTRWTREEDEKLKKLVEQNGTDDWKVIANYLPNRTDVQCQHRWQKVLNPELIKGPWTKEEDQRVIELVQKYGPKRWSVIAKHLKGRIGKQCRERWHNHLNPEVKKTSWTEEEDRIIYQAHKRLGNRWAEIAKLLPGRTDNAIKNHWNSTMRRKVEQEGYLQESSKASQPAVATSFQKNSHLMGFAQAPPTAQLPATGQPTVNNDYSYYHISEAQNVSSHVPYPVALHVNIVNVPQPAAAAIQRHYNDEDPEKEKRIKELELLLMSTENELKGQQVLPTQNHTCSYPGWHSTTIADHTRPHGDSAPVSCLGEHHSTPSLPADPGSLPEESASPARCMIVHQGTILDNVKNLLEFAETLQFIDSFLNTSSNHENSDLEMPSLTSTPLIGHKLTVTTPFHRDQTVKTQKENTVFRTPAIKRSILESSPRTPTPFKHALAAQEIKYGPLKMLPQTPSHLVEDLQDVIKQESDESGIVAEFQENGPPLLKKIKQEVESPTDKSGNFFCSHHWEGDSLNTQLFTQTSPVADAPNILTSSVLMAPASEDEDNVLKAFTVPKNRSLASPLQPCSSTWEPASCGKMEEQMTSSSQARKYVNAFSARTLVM
Sequence of Glucocorticoid receptor (Homo sapiens) (P04150 whole entry, looked up, the tested form may be a part): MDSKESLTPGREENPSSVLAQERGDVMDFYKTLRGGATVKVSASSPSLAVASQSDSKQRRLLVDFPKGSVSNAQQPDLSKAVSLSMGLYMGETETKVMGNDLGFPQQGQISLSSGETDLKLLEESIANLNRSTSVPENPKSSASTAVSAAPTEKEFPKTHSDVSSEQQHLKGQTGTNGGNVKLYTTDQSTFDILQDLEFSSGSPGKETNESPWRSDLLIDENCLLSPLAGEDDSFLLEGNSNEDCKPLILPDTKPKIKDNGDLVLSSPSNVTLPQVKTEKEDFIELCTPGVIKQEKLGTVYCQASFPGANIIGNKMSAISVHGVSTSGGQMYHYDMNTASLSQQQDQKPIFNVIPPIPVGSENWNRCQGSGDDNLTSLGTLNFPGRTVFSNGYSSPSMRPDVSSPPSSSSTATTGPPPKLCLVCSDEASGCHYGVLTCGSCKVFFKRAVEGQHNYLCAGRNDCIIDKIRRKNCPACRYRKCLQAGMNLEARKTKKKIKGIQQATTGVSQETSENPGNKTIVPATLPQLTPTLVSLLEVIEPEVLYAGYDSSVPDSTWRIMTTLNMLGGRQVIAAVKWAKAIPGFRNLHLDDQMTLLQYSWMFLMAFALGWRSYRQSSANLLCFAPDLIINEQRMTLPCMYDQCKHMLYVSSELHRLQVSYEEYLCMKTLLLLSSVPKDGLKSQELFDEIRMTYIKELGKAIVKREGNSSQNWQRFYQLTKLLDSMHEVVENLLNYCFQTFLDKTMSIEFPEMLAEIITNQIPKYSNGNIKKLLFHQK
Sequence of Bile acid receptor (Homo sapiens) (Q96RI1 whole entry, looked up, the tested form may be a part): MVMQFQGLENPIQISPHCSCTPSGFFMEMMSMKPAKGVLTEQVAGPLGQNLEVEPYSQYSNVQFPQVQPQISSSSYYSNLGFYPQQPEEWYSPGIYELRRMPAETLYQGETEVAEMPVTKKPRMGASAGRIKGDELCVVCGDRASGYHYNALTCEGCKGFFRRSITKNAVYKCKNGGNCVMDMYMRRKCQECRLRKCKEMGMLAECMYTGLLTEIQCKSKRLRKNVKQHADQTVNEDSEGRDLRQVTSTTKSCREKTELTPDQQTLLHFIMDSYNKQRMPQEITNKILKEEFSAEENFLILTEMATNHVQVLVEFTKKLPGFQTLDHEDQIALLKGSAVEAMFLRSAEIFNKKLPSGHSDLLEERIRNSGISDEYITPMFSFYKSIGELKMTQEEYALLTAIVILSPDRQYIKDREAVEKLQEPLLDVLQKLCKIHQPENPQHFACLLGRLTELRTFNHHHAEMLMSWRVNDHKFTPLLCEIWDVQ
Sequence of Nuclear respiratory factor 1 (Homo sapiens) (Q16656 whole entry, looked up, the tested form may be a part): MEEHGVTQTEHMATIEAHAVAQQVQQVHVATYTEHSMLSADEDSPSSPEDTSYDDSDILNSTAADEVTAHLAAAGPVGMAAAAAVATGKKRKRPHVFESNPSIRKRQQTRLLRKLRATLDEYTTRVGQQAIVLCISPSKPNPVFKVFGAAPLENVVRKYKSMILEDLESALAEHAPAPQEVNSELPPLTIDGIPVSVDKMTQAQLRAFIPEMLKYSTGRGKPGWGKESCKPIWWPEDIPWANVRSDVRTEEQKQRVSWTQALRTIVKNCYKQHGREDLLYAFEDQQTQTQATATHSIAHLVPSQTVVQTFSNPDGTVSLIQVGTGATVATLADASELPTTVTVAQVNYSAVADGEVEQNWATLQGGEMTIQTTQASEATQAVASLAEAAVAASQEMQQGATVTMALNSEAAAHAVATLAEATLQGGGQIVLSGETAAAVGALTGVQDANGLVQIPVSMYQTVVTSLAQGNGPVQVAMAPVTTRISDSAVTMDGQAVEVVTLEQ
Sequence of Cellular tumor antigen p53 (Homo sapiens) (P04637 whole entry, looked up): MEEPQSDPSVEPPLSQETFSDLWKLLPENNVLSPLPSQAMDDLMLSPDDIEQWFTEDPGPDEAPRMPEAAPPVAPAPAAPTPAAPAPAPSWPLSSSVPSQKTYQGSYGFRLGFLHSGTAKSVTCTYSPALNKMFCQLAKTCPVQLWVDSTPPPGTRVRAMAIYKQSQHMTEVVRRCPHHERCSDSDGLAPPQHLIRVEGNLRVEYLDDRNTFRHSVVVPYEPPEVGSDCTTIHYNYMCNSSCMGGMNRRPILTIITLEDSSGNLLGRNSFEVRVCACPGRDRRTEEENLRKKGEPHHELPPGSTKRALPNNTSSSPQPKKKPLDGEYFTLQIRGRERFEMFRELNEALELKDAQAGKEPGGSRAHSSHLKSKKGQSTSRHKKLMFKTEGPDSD
Sequence of Oxysterols receptor LXR-alpha (Homo sapiens) (Q13133 whole entry, looked up, the tested form may be a part): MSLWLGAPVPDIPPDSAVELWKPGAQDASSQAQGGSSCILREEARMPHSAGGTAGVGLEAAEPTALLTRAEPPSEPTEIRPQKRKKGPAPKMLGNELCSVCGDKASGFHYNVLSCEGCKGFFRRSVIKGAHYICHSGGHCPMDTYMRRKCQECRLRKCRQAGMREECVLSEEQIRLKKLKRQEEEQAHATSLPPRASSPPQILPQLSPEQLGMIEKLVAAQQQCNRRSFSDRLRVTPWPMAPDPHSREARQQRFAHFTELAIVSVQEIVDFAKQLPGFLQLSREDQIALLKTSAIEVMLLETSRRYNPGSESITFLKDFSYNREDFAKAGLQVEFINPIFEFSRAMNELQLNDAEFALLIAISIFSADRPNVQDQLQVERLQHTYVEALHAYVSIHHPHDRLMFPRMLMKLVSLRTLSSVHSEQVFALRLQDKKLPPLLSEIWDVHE
Sequence of Oxysterols receptor LXR-beta (Homo sapiens) (P55055 whole entry, looked up, the tested form may be a part): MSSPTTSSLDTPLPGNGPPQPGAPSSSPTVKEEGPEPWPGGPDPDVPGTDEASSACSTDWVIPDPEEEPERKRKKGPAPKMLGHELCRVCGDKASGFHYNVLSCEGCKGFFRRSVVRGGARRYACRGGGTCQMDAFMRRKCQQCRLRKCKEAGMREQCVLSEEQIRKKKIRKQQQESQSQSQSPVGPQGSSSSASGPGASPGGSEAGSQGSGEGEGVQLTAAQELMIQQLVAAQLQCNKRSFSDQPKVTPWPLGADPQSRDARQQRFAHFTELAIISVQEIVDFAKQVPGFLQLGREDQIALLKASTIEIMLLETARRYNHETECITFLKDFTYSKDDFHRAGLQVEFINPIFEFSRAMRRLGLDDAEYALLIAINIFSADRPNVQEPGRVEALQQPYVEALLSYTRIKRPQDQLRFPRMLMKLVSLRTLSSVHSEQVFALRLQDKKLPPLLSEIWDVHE

On to `CCOP(=S)(NC(C)C)Oc1ccccc1C(=O)OC(C)C` (stereo not given), for which the compound was classed as inactive in assay [1], in [2], in [3], in assay [4], in assay [6] and in assay [7]. The outcome in assay [8], in assay [9], in [10], in [11], in assay [12] and in [13] was inactive. Further, the outcome in [14] was inactive. Besides, the AC50 – broadly, the concentration giving half of the maximal activity seen – in assay [5] was 57.4 µM (active).

Turning to `CC(=O)c1ccc(-c2ccccc2)cc1`, the compound was called inactive in assay [1], in assay [2], in [15], in assay [16], in [4] and in assay [17]. Moreover, the outcome in [5], in assay [6], in assay [7], in assay [8], in [9] and in assay [18] was inactive. Further, the result in [10], in assay [11] and in [12] was inactive.

Turning to `O=[N+]([O-])c1cc(Cl)ccc1Cl`, the compound was classed as inactive in assay [1], in [2], in assay [15], in assay [4], in [17] and in [6]. Further, the compound was called inactive in assay [7], in [8], in [9], in assay [18], in assay [10] and in assay [11]. The call in assay [12] was inactive.

For `Oc1ccc(I)cc1`, the result in assay [1], in [2], in assay [4], in [17], in assay [5] and in assay [6] was inactive. Moreover, the compound was called inactive in assay [7], in [8], in [9], in assay [18], in assay [11] and in assay [12]. Besides, the AC50 in assay [10] was 67.3 µM (active).

For the origin of these results see PubChem BioAssay (EPA / NIEHS).
